Data from PubChem BioAssay.
Activity calls are given as the source filed them.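 The calls were made as follows, unless noted: active = inhibition at or above 50% at 10 µM; inactive = inhibition below 50%.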

Tests used:
[1] = inhibitors of TNFa-induced NFkB p65 translocation, primary screen, imaging, HUVEC, MLSMR starter and 10KST1 sets (AID 438;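 active = inhibition above 20% together with a positive visual image hit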;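 also: compound added about 3h40 before a 20 min TNFalpha stimulation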;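 as to inhibition: signal is the nuclear over cytoplasmic p65 intensity ratio per well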); settings: HUVEC TNFa-induced p65 nuclear translocation; cell count: measured here: nuclei count (cytotoxicity indicator), at 2.08 µM; inhibition: at 2 µM, stronger effect = higher value, 0% TNFa-plus-vehicle, 100% no-TNFa wells
[2] = inhibitors of mutant huntingtin aggregation, primary screen, imaging, exon1htt(103Q)mCFP cells, high-content imaging (AID 483;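 active = visual image review flags a hit and inhibition of aggregation exceeds 20%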;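 also: compound exposure lasted 3 days before fixation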;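 as to nuclei count: percent of the per-plate median nuclei count of sample wells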); settings: exon1htt(103Q)mCFP cell line, aggregate imaging, at 2 µM; inhibition of aggregation: stronger effect = higher value; nuclei count: measured here: cell count, toxicity
[3] = inhibitors of E-selectin induction by TNFa, primary screen, imaging, HUVEC, immunofluorescence, MLSMR starter and 10KST1 sets (AID 487;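 active = visually confirmed hit in the image check and inhibition above 20%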;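 as to inhibition: signal is fraction of cell area covered by stained E-selectin grains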;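 as to nuclei count: 100% = median nuclei count of all wells on the same plate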); settings: HUVEC TNFalpha-induced E-selectin immunofluorescence imaging, at 2 µM; inhibition: stronger effect = higher value; nuclei count: measured here: cell number, toxicity
[4] = molecular target: Voltage-gated potassium channel subunit beta-2 (Rattus norvegicus) (UniProt P62483); assay: KvBeta enzyme negative modulators, primary screen, biochemical, NADPH fluorescence (AID 622;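 active = fluorescence slope higher than the sample average by over 3 SD, cut at about -0.22 in these data, passing the limit was not always enough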;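 also: slope of raw intensity against log time taken from 70 to 1610 s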); settings: recombinant KvBeta, 4-cyanobenzaldehyde reduction, at 10 µM, stronger effect = higher value
[5] = molecular target: Voltage-gated potassium channel subunit beta-2 (Rattus norvegicus) (UniProt P62483); assay: KvBeta positive modulators, primary screen, biochemical, NADPH fluorescence (AID 623;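 active = NADPH fluorescence slope more negative than the mean of all samples by about 3 SD, 99.7% confidence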;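 also: fluorescence intensity change per second fitted from 20 to 320 s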); settings: Recombinant KvBeta, NADPH fluorescence decrease slope, 10 min; at 10 µM; stronger effect = lower value
[6] = molecular target: Alpha-2C adrenergic receptor (Homo sapiens) (UniProt P18825); assay: modulators of alpha2C/GIRK thallium flux, primary screen, cell-based, HEK293 alpha2C/GIRK1/2 (AID 624;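 active = fluorescence slope after compound addition differing from the mean of all screened samples at 99.7% confidence, in either direction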;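 also: slope of fluorescence ratio to pre-addition baseline per second over 15 to 24 s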); settings: thallium flux BTC fluorescence, at 10 µM, actives lie on both sides
[7] = inhibitors of Sendai virus-induced IRF3 signaling, primary screen, TLR/RLR signaling modifier project, cell-based, Sendai virus stimulus, luciferase, 10K MLSCN set (AID 602276); settings: HEK293 RL24 IRF3 luciferase reporter, at 10 µM, stronger effect = higher value;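 also: firefly luciferase from ISG56 promoter only with Renilla not read in this screen; 0% = Sendai virus plus DMSO and 100% = medium plus DMSO without virus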
[8] = inhibitors of poly I:C-induced TLR3 signaling, primary screen, cell-based, poly I:C stimulus, luciferase, 10K MLSCN set (AID 602277;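 active = inhibition of the reporter signal at or above 50%; inactive = inhibition below 50%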); settings: HEK293-TLR3 RL24 IRF3 luciferase reporter, at 10 µM, stronger effect = higher value

Voltage-gated potassium channel subunit beta-2 (Rattus norvegicus), sequence (P62483 whole entry, looked up): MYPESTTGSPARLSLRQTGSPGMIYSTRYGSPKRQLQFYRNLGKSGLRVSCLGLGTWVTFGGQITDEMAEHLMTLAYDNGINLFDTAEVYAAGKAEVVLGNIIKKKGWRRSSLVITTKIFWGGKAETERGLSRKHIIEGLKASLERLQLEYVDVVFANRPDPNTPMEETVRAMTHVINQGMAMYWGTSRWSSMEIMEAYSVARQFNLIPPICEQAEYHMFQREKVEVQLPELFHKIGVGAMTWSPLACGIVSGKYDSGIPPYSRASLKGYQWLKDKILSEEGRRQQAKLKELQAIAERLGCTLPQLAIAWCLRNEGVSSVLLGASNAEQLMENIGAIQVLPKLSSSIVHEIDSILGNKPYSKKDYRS
Alpha-2C adrenergic receptor (Homo sapiens), sequence (P18825 whole entry, looked up): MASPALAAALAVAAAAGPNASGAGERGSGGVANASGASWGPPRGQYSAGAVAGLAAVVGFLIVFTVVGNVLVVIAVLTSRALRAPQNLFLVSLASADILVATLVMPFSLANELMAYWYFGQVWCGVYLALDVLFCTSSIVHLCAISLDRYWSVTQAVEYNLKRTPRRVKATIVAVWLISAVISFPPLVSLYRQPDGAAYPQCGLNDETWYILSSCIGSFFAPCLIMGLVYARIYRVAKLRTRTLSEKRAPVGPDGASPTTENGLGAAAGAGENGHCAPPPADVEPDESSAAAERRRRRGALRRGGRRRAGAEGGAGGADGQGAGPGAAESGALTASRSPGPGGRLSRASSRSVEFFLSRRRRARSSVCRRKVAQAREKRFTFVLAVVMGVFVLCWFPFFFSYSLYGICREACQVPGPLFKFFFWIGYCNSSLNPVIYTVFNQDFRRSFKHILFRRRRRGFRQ

Structure (SMILES): C=CCNc1oc(-c2cccc3ccccc23)nc1C#N
- cell count [1]: 365
- inhibition [1]: -0.4% (inactive)
- inhibition of aggregation [2]: 9.2% (inactive)
- nuclei count [2]: 98.8%
- inhibition [3]: -110% (inactive)
- nuclei count [3]: 97.4%
- fluorescence slope [4]: -0.0687 (active)
- NADPH fluorescence slope [5]: 1.5e-06 (inactive)
- slope [6]: 0.00477 (inactive)
- inhibition [7]: -4.72% (inactive)
- inhibition [8]: -35.7% (inactive)

Structure (SMILES): CCOC(=O)CSc1nn(C)c(=S)s1
- cell count [1]: 723
- inhibition [1]: 0.6% (inactive)
- inhibition of aggregation [2]: -4.4% (inactive)
- nuclei count [2]: 108%
- inhibition [3]: -19.1% (inactive)
- nuclei count [3]: 104%
- fluorescence slope [4]: -0.573 (inactive)
- NADPH fluorescence slope [5]: -1.7e-05 (inactive)
- slope [6]: 0.00733 (inactive)
- inhibition [7]: 3.99% (inactive)
- inhibition [8]: 21.1% (inactive)

Structure (SMILES): CC(CCc1ccccc1)NC(=O)c1ccc(Br)o1 (centres undefined)
- cell count [1]: 570
- inhibition [1]: -7.8% (inactive)
- inhibition of aggregation [2]: 2.5% (inactive)
- nuclei count [2]: 83.4%
- inhibition [3]: -78.2% (inactive)
- nuclei count [3]: 95.1%
- fluorescence slope [4]: -0.449 (inactive)
- NADPH fluorescence slope [5]: -3.4e-05 (inactive)
- slope [6]: 0.00563 (inactive)
- inhibition [7]: 7.34% (inactive)
- inhibition [8]: 9.03% (inactive)

Structure (SMILES): O=C(CC1Oc2ccccc2NC1=O)NCCCN1CCOCC1 (centres undefined)
- cell count [1]: 620
- inhibition [1]: 6.1% (inactive)
- inhibition of aggregation [2]: -1.6% (inactive)
- nuclei count [2]: 112%
- inhibition [3]: 24.8% (inactive)
- nuclei count [3]: 100%
- fluorescence slope [4]: -0.56 (inactive)
- NADPH fluorescence slope [5]: -1.9e-05 (inactive)
- slope [6]: 0.00542 (inactive)
- inhibition [7]: 8.81% (inactive)
- inhibition [8]: 38.3% (inactive)

Structure (SMILES): c1ccc(Cn2nnnc2CN2CCCC2)cc1
- cell count [1]: 433
- inhibition [1]: -9.4% (inactive)
- inhibition of aggregation [2]: 2.6% (inactive)
- nuclei count [2]: 100%
- inhibition [3]: -38.6% (inactive)
- nuclei count [3]: 94%
- fluorescence slope [4]: -0.499 (inactive)
- NADPH fluorescence slope [5]: -2.2e-05 (inactive)
- slope [6]: 0.00601 (inactive)
- inhibition [7]: 14.5% (inactive)
- inhibition [8]: 19.4% (inactive)

Structure (SMILES): CCCCc1ccc(NC(=O)C2CCCO2)cc1 (centres undefined)
- cell count [1]: 387
- inhibition [1]: -1.8% (inactive)
- inhibition of aggregation [2]: -7.2% (inactive)
- nuclei count [2]: 105%
- inhibition [3]: -122% (inactive)
- nuclei count [3]: 98.5%
- fluorescence slope [4]: -0.376 (inactive)
- NADPH fluorescence slope [5]: -3e-05 (inactive)
- slope [6]: 0.00635 (inactive)
- inhibition [7]: -42.7% (inactive)
- inhibition [8]: -136% (inactive)

Structure (SMILES): O=C(NC1CCCCCC1)c1c(F)c(F)c(F)c(F)c1F
- cell count [1]: 448
- inhibition [1]: 1.8% (inactive)
- inhibition of aggregation [2]: 3.9% (inactive)
- nuclei count [2]: 104%
- inhibition [3]: 1.8% (inactive)
- nuclei count [3]: 118%
- fluorescence slope [4]: -0.299 (inactive)
- NADPH fluorescence slope [5]: -1.4e-05 (inactive)
- slope [6]: 0.00585 (inactive)
- inhibition [7]: 1.12% (inactive)
- inhibition [8]: 12.3% (inactive)

Structure (SMILES): CCOC(=O)C1=C(N)OC2=C(C(=O)CC(C)(C)C2)C1c1ccoc1 (centres undefined)
- cell count [1]: 774
- inhibition [1]: -12.9% (inactive)
- inhibition of aggregation [2]: -14.6% (inactive)
- nuclei count [2]: 78.3%
- inhibition [3]: -15.3% (inactive)
- nuclei count [3]: 110%
- fluorescence slope [4]: -0.418 (inactive)
- NADPH fluorescence slope [5]: -4e-05 (inactive)
- slope [6]: 0.00368 (inactive)
- inhibition [7]: 3.82% (inactive)
- inhibition [8]: 7.84% (inactive)

Structure (SMILES): CCn1c(CCC(=O)Nc2nc3c(s2)CCCC3)nc2cc(S(=O)(=O)N(C)C)ccc21
- cell count [1]: 288
- inhibition [1]: 1.4% (inactive)
- inhibition of aggregation [2]: -9% (inactive)
- nuclei count [2]: 103%
- inhibition [3]: -54.4% (inactive)
- nuclei count [3]: 123%
- fluorescence slope [4]: -0.398 (inactive)
- NADPH fluorescence slope [5]: -3e-05 (inactive)
- slope [6]: 0.00627 (inactive)
- inhibition [7]: 14.6% (inactive)
- inhibition [8]: 18.8% (inactive)

Structure (SMILES): CCN(CC)C(=O)Oc1ccc(NC(C)=O)cc1
- cell count [1]: 383
- inhibition [1]: 2.1% (inactive)
- inhibition of aggregation [2]: 1.1% (inactive)
- nuclei count [2]: 99.8%
- inhibition [3]: -27.3% (inactive)
- nuclei count [3]: 102%
- fluorescence slope [4]: -0.431 (inactive)
- NADPH fluorescence slope [5]: -6.8e-05 (inactive)
- slope [6]: 0.00611 (inactive)
- inhibition [7]: -1% (inactive)
- inhibition [8]: 23% (inactive)

Structure (SMILES): COc1cccc(CN=CC2=C(O)CC(C)(C)CC2=O)c1OC
- cell count [1]: 326
- inhibition [1]: -18.3% (inactive)
- inhibition of aggregation [2]: -1.8% (inactive)
- nuclei count [2]: 99.6%
- inhibition [3]: -1.5% (inactive)
- nuclei count [3]: 111%
- fluorescence slope [4]: -0.468 (inactive)
- NADPH fluorescence slope [5]: 9.7e-05 (inactive)
- slope [6]: 0.00629 (inactive)
- inhibition [7]: 1.64% (inactive)
- inhibition [8]: 3.58% (inactive)

Structure (SMILES): N#CCCN(Cc1cccnc1)C(=O)Nc1ccc(Cl)c(Cl)c1
- cell count [1]: 398
- inhibition [1]: 3.1% (inactive)
- inhibition of aggregation [2]: -31.1% (inactive)
- nuclei count [2]: 109%
- inhibition [3]: -20.5% (inactive)
- nuclei count [3]: 99.6%
- fluorescence slope [4]: -0.449 (inactive)
- NADPH fluorescence slope [5]: 5.4e-05 (inactive)
- slope [6]: 0.0054 (inactive)
- inhibition [7]: 15.4% (inactive)
- inhibition [8]: 29.1% (inactive)

Structure (SMILES): COc1ccc(C2CC(c3ccc(C)cc3)Nc3ncnn32)cc1 (centres undefined)
- cell count [1]: 615
- inhibition [1]: -0.2% (inactive)
- inhibition of aggregation [2]: -9.1% (inactive)
- nuclei count [2]: 107%
- inhibition [3]: 30.7% (inactive)
- nuclei count [3]: 98.3%
- fluorescence slope [4]: -0.524 (inactive)
- NADPH fluorescence slope [5]: -2.3e-05 (inactive)
- slope [6]: 0.00685 (inactive)
- inhibition [7]: 7.28% (inactive)
- inhibition [8]: 16.4% (inactive)

Structure (SMILES): COC(=O)C1=CN(C(C)C)C=C(C(=O)OC)C1c1cc2c(cc1Br)OCO2
- cell count [1]: 386
- inhibition [1]: 8.1% (inactive)
- inhibition of aggregation [2]: 10.8% (inactive)
- nuclei count [2]: 104%
- inhibition [3]: -70.4% (inactive)
- nuclei count [3]: 78.3%
- fluorescence slope [4]: -0.365 (inactive)
- NADPH fluorescence slope [5]: 2e-05 (inactive)
- slope [6]: 0.00637 (inactive)
- inhibition [7]: 5.71% (inactive)
- inhibition [8]: 11% (inactive)

Structure (SMILES): O=C(Nc1ccc(F)cc1F)NC1CC(=O)N(Cc2ccccc2)C1 (centres undefined)
- cell count [1]: 664
- inhibition [1]: 1.6% (inactive)
- inhibition of aggregation [2]: 22.4% (inactive)
- nuclei count [2]: 66.3%
- inhibition [3]: 4.4% (inactive)
- nuclei count [3]: 103%
- fluorescence slope [4]: -0.571 (inactive)
- NADPH fluorescence slope [5]: -1.6e-05 (inactive)
- slope [6]: 0.0068 (inactive)
- inhibition [7]: -12.5% (inactive)
- inhibition [8]: 1.35% (inactive)

Structure (SMILES): CC1CCN(S(=O)(=O)c2ccc(Br)s2)CC1
- cell count [1]: 437
- inhibition [1]: 13% (inactive)
- inhibition of aggregation [2]: -1.9% (inactive)
- nuclei count [2]: 102%
- inhibition [3]: -79.2% (inactive)
- nuclei count [3]: 108%
- fluorescence slope [4]: -0.489 (inactive)
- NADPH fluorescence slope [5]: 2.6e-05 (inactive)
- slope [6]: 0.00656 (inactive)
- inhibition [7]: 8.6% (inactive)
- inhibition [8]: 20.9% (inactive)

Structure (SMILES): CCc1nccn1S(=O)(=O)c1ccc(C)c(C)c1
- cell count [1]: 603
- inhibition [1]: -11.5% (inactive)
- inhibition of aggregation [2]: 7% (inactive)
- nuclei count [2]: 94%
- inhibition [3]: -33% (inactive)
- nuclei count [3]: 117%
- fluorescence slope [4]: -0.618 (inactive)
- NADPH fluorescence slope [5]: -5.2e-05 (inactive)
- slope [6]: 0.00545 (inactive)
- inhibition [7]: 7.1% (inactive)
- inhibition [8]: 12.9% (inactive)

Structure (SMILES): CCOC(=O)c1cccc(NC(=O)CSc2nc3cccnc3n2C)c1
- cell count [1]: 782
- inhibition [1]: -8.4% (inactive)
- inhibition of aggregation [2]: 0.7% (inactive)
- nuclei count [2]: 111%
- inhibition [3]: -14.2% (inactive)
- nuclei count [3]: 105%
- fluorescence slope [4]: -0.526 (inactive)
- NADPH fluorescence slope [5]: 4.1e-06 (inactive)
- slope [6]: 0.00563 (inactive)
- inhibition [7]: -4.22% (inactive)
- inhibition [8]: -23.7% (inactive)

Structure (SMILES): O=C(NCC1CCCO1)c1cccc(N2C(=O)C3C4C=CC(C4)C3C2=O)c1 (centres undefined)
- cell count [1]: 628
- inhibition [1]: 8.8% (inactive)
- inhibition of aggregation [2]: 0% (inactive)
- nuclei count [2]: 101%
- inhibition [3]: -16.1% (inactive)
- nuclei count [3]: 118%
- fluorescence slope [4]: -0.42 (inactive)
- NADPH fluorescence slope [5]: -4e-05 (inactive)
- slope [6]: 0.00583 (inactive)
- inhibition [7]: 8.37% (inactive)
- inhibition [8]: 10.8% (inactive)
